# Records with an inconclusive call do not appear. Active and inactive are the calls of the source. Calls follow the shape of the dose curve; as a rule, active = well fitted inhibition curve with a large enough effect; inconclusive = small, poorly fitted or top-dose-only effect; inactive = no such curve, though single readings can be large or run the other way.
# Target: Thyroid hormone receptor beta (Homo sapiens) (UniProt P10828)
# Assay: Concentration Response Confirmation Assay for Inhibitors of the Interaction of Thyroid Hormone Receptor and Steroid Receptor Coregulator 2
# Conditions: TRb LBD + Texas Red SRC2 peptide, fluorescence polarization, 5 h; series mostly up to 92.2 µM
# Excerpt: NIH Molecular Libraries Probe Production Network [MLPCN] NIH Chemical Genomics Center [NCGC] MLPCN Grant: DK058080 Assay Provider: R. Kip Guy, St. Jude Children's Research Hospital NCGC Assay Overview: Thyroid receptor (TR) regulates many homeostatic processes including basal metabolism, cardiovascular function, body weight, and lipid trafficking. TR modulators are potential therapeutics for obesity and hyperlipidemias but current thyroid analogs have undesirable side effects, particularly cardiac stimulation. To identify inhibitors that specifically prevent the interaction of TR with the steroid receptor coregulator 2 (SRC2), a fluorescence polarization assay was screened. This assay detects interaction of the ligand-binding domain of human TRb with a Texas Red labeled SRC2 peptide, corresponding to a 20 amino acid region of the nuclear receptor interaction domain (Arnold et al., 2006). Small molecule inhibitors that block the interaction of TR and SRC2 are detected by a decrease in fluorescence polarization. This assay is a confirmation assay for AID 1469. Arnold, L. A.; Estebanez-Perpina, E.; Togashi, M.; Shelat, A.; Ocasio, C. A.; McReynolds, A. C.; Nguyen, P.; Baxter, J. D.; Fletterick, R. J.; Webb, P.; Guy, R. K. A high-throughput screening method to identify small molecule inhibitors of thyroid hormone receptor coactivator binding. Sci STKE 2006, p 13.
# NCGC Assay Protocol Summary: For screening, 5 uL/well 0.6 uM TRb and 20 nM SRC2 Texas Red in protein buffer (20mM Tris hydrochloride, 100mM NaCl, 10% glycerol, 1mM EDTA, 0.01% NP-40, 1mM DTT, 1uM T3 and 5% DMSO) was dispensed into black solid 1536-well plates (Grenier) using a solenoid-based dispenser. […] The plates were read by an Envision (Perkin Elmer) to detect fluorescence polarization of SRC2 Texas Red (555 nm excitation and 632 nm emission). […] Keywords: NIH Roadmap, MLPCN, MLI, MLSMR, qHTS, NCGC, qHTS, thyroid hormone receptor, steroid receptor coactivator, fluorescence polarization
# Sequence of Thyroid hormone receptor beta (Homo sapiens) (P10828 whole entry, looked up): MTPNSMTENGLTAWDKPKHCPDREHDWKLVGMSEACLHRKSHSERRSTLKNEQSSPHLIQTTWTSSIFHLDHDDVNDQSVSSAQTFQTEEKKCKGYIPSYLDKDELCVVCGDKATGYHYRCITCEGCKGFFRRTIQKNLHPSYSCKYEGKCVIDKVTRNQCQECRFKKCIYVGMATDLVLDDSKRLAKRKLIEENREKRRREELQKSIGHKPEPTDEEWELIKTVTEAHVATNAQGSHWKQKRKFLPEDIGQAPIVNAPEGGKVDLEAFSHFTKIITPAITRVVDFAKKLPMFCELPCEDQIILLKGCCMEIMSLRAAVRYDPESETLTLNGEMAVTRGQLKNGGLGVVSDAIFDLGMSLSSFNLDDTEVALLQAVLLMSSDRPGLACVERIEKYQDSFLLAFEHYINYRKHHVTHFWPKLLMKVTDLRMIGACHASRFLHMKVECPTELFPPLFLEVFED
row,Compound,Potency
1,COP(=S)(OC)Oc1ccc([N+](=O)[O-])cc1,25.1 µM (active)
2,CCn1nc(-c2cccs2)nc2c(=O)n(C)c(=O)nc1-2,inactive
3,CN1CC[C@@]2(C)c3cc(O)ccc3N(C)C2O1 (stereo partly drawn),25.1 µM (active)
